Screening data: PubChem, National Center for Advancing Translational Sciences (NCATS)
Sampled rows, rich in hits. Any-hit rate of the full collection: about 12%.
JMJD2A Tudor inh = qHTS Assay for Inhibitors of JMJD2A-Tudor Domain; AlphaScreen JMJD2A-Tudor / H3K4me3 peptide binding; Potency, µM (doses to about 114 µM), without a hit: at the top dose activity change, negative = inhibition, usual class: inhibitors; 390,000 tested, 4.4% active; note: % is set by controls: 0 for no effect and ±100 for the full control effect; nearly all actives have a fitted effect of over 50% in size
HP1b binding inh = HTS for Inhibitors of HP1-beta Chromodomain Interactions with Methylated Histone Tails. AlphaScreen HP1-beta / biotin-H3K9me3 peptide binding. 390,000 tested, 0.56% active. Chromobox protein homolog 1 (Homo sapiens), P83916. Potency, µM (doses to about 114 µM), without a hit: top-dose activity change, negative = inhibition, usual class: inhibitors; note: nearly all actives have a fitted effect of over 70% in size
Target sequence (P83916 whole entry, looked up): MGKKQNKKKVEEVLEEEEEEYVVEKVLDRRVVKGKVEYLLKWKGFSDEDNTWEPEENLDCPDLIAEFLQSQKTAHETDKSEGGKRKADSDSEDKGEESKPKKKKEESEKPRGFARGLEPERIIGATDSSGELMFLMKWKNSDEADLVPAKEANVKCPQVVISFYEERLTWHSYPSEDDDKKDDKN
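Compound inhibition of the preformed complex between 50 nM HP1-beta and 50 nM biotinylated H3K9me3 peptide was read by AlphaScreen. Buffer was PBS pH 7.4 with 0.01% Tween-20. Incubations ran 30 min at room temperature, with 10 ug/mL donor/acceptor beads.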
L3MBTL1 inh = qHTS Assay for the Inhibitors of L3MBTL1. Lethal(3)malignant brain tumor-like protein 1 (Homo sapiens), Q9Y468. AlphaScreen L3MBTL1–H3K9me1 peptide binding. Potency, µM (highest dose often 57.1 µM), for inactives: top-dose activity, negative = inhibition, most hits filed as inhibitors. 230,000 tested, 0.66% active. AID 485360, 2010; note: % is set by controls: 0 for no effect and ±100 for the full control effect; nearly all actives have a fitted effect of over 60% in size
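L3MBTL1 50 nM + b-AHA-H3(1-15)K9me1 75 nM, 30 min RT; compound added, 30 min RT; streptavidin donor/Ni-chelate acceptor beads 10 ug/mL each final, 30 min RT dark; AlphaScreen read.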
BAZ2B inh = qHTS Assay for Inhibitors of BAZ2B. Bromodomain adjacent to zinc finger domain protein 2B (Homo sapiens), Q9UIF8. AlphaScreen BAZ2B-H3K14Ac peptide displacement. Potency, µM (doses to about 114 µM), without a hit: at the top dose activity change, negative = inhibition, hits mostly inhibitors. 360,000 tested, 4.4% active. AID 504333, 2011; note: % is set by controls: 0 for no effect and ±100 for the full control effect; nearly all actives have a fitted effect of over 60% in size
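Protein-peptide AlphaScreen: BAZ2B 50 nM, b-H3K14Ac 50 nM, 1x PBS pH 7.4 + 0.01% Tween-20. Preincubation 30 min RT; cpd 30 min RT (top 110 uM); beads 20 min RT, light-protected.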
Sfp inh = qHTS Assay for Inhibitors of Bacillus subtilis Sfp phosphopantetheinyl transferase (PPTase); 4'-phosphopantetheinyl transferase ffp (Bacillus subtilis), Q9F4F7; Biochemical Sfp PPTase activity, qHTS; Potency, µM, for the others: largest response in the series, negative = inhibition, most hits filed as inhibitors; 310,000 tested, 3.5% active; AID 1490, 2009;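 note: the enzyme is Sfp with the accession as filed and its product quenches rhodamine fluorescence; 0% = enzyme reaction without inhibitor and -100% = no enzyme wells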
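Sfp 15 nM + cpd, 15 min RT; start w/ rhodamine-CoA 5 uM, BHQ-2-YbbR 12.5 uM (final); 50 mM Hepes pH 7.6, 10 mM MgCl2, 0.01% NP-40, 0.01% BSA; read 525/598 nm at 0 and 30 min.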
G9a inh = qHTS Assay for Inhibitors of Histone Lysine Methyltransferase G9a | Histone-lysine N-methyltransferase EHMT2 (Homo sapiens), Q96KQ7 | G9a H3K9 monomethylation, AlphaScreen, 2 h | Potency, µM (series often up to 102 µM), for the others: at the highest dose activity, negative = inhibition, usual class: inhibitors | 350,000 tested, 8.8% active; note: % is set by controls: 0 for no effect and ±100 for the full control effect; nearly all actives have a fitted effect of over 75% in size
Target sequence (Q96KQ7 913-1193 limits assumed): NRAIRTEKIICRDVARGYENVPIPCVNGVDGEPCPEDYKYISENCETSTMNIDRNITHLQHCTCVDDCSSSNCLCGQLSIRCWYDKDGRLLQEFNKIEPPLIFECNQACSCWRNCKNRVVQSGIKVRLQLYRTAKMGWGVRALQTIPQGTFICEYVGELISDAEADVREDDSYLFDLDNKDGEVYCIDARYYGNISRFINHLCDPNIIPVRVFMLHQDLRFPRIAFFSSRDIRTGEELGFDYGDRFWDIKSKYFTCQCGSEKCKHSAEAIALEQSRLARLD
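Chemiluminescent proximity detection of H3K9 monomethylation, read after 10 min bead incubation in the dark. Reaction: 20 nM G9a, 500 nM biotin-H3K9 peptide, 20 uM SAM cofactor, 2 h, room temperature, following 15 min enzyme-compound preincubation.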
* marks the source's active call; other numbers are inactive results; ? = inconclusive; . = not tested or not shown; [ ] = dose if it differs, or a comment. Calls come from the whole dose curve; as a rule, active = well fitted curve in the direction sought with a large enough effect; inconclusive = small, poorly fitted or top-dose-only effect, or another doubt; inactive = no such curve, though single readings can be large; an effect the other way counts as inactive or inconclusive. Potency is the fitted concentration of half-maximal effect.

SMILES | JMJD2A Tudor inh | HP1b binding inh | L3MBTL1 inh | BAZ2B inh | Sfp inh | G9a inh
Cc1cc2c(s1)c1cnn(Cc3cc(F)c(F)cc3F)c(=O)c1n2C | -16% | . | . | . | . | .
CN(C)C(=O)c1ccc(-c2ccc3ncnc(NCc4cccs4)c3c2)cc1 | . | . | . | . | -6% | 2%[0.501 µM]
CCc1ccc(C(=O)c2cn(CC(=O)Nc3ccc(OC)c(Cl)c3)c3nc(C)ccc3c2=O)cc1 | 1% | 9% | . | 1% | . | 4%[59 µM]
Cc1cc(C)c(S(=O)(=O)Nc2ccc(-c3cn4ccccc4n3)cc2)c(C)c1 | ? | -10% | . | ? | -10% | ?
Cc1ccc(N=N/C(=C\O)C(=O)c2ccc(Cl)cc2)cc1 | -35%[11.4 µM] | ? | ? | 11µM* | 10% | 25µM*
COc1ccccc1OCC(=O)Nc1ccc(N2CCOCC2)cc1N1CCOCC1 | 89µM* | 8% | -7% | -8% | . | ?
Oc1ccc(Br)cc1-c1n[nH]c(=S)n1Cc1ccccc1 | ? | 16% | . | -23% | -15% | 6.3µM*
Cc1ccc(C(=O)c2oc3ccccc3c2NC(=O)Cc2coc3c(C)c(C)ccc23)cc1 | -11% | 35% | . | -4% | . | 7%[59 µM]
COc1ccccc1N(C(=O)c1snc(C(N)=O)c1N)C(C(=O)NC1CCCC1)c1ccc(N(C)C)cc1 (stereo not drawn) | ? | -28% | . | 35µM* | -10% | -6%
CCOC(=O)c1c(N)sc2c1CCC1C(=O)N(C3CCCCC3)C(=O)C21 (stereo not drawn) | -25% | -26% | 4% | -6% | 20µM* | ?
CC(C)C[C@@H](CNCC(=O)[C@H](Cc1ccccc1)NC(=O)c1[nH]cnc1C(=O)N[C@@H](C)CN)NC(=O)c1nc[nH]c1C(=O)N[C@@H](CC(=O)O)C(=O)O | ? | 55% | . | . | . | .
O=[N+]([O-])c1cc(CN2CCOCC2)c2cccnc2c1O | 7.9µM* | 24% | 1.3µM* | 3.2µM* | 12% | ?
Cc1cc(Cn2nnnc2-c2ccncc2)cc(C)c1O | -6% | 47% | . | -11% | 11% | 35µM*
Cc1ccc(-n2nc(C(=O)Nc3ccc(C)c(F)c3)c3c4ccccc4n(C)c3c2=O)cc1 | -7% | 12% | . | . | . | -34%[59 µM]
COc1ccc(OC)c(/C=N/NC(=O)CCN2CCN(C(c3ccccc3)c3ccccc3)CC2)c1 | ? | -17% | -10% | ? | -17% | 10µM*
CCCCCCCCNC(=O)/C(C#N)=C/c1ccccc1[N+](=O)[O-] | ? | -25% | -14% | -2% | -2% | 40µM*
O=C(c1ccccc1)N1CCc2cc(CNS(=O)(=O)c3ccccc3Cl)ccc21 | -6% | 26%[57 µM] | . | 2% | . | -7%[59 µM]
C=CCOc1c(Br)cc(CNc2ccc3[nH]c(=O)[nH]c3c2)cc1OCC | -23% | 1% | -14% | -19% | 7% | .
COc1ccc(C)cc1NC(=O)CN1CCN(S(=O)(=O)c2ccc(Cl)cc2)CC1 | -6% | 16% | -1% | 9% | 9% | 14µM*
CCc1ccccc1NC(=O)CN1C(=O)COc2ccc(S(=O)(=O)N3CCCCCC3)cc21 | 3% | 41% | . | -11% | . | -4%[59 µM]
Cc1cc(C)nc(N/N=C/c2ccccc2)n1 | -4% | 38% | -4% | -3% | ? | 21%[59 µM]
CCc1nc2ccc(C(=O)NCc3ccc(C)o3)cc2nc1CC | -18% | 2% | . | -28% | 5% | -16%
O=C(O)c1ccc(CNC(=O)c2ccc(S(=O)(=O)N3CCCCC3)cc2)cc1 | -10% | 33% | 1% | 0% | . | 23%[12.7 µM]
OCCN(Cc1ccccc1)CC1CC=CCC1 (stereo not drawn) | 10µM* | ? | -2% | 79µM* | -16% | 10µM*
O=c1oc2ccccc2c(N2CCCCC2)c1CN1CCCC1 | 4% | 23% | 4% | 6% | 14% | 11%[59 µM]
SMILES | JMJD2A Tudor inh | HP1b binding inh | L3MBTL1 inh | BAZ2B inh | Sfp inh | G9a inh
Cc1cc2c(s1)c1cnn(Cc3c(Cl)cccc3Br)c(=O)c1n2C | -5% | . | . | . | . | .
COC(=S)N/C(=N\S(=O)(=O)c1ccc(Cl)cc1)c1ccccc1 | -26% | -15% | . | -21% | 22µM* | 25µM*
COc1ccc(-n2c(CNC(=O)COc3ccc(Cl)cc3Cl)n[nH]c2=S)cc1 | -6% | 73% | . | 0% | 1% | 7.9µM*
CC(C)COc1ccc(C(=O)N2CCCCC2CCN2CCOCC2)cc1 (stereo not drawn) | -16% | 15% | . | -6% | . | -8%[59 µM]
CCOc1ccc(CCNC(=O)CCCc2nnc3n(CC)c(=O)c4sccc4n23)cc1OCC | 3% | 36% | . | 7% | . | 12%[59 µM]
CCCC(=O)NCCc1c(I)[nH]c2ccc(OC)cc12 | . | . | . | . | -5% | -29%[59 µM]
Cc1snnc1C(=O)NC(=S)Nc1ccccc1 | -28% | -6% | -1% | -18% | 40µM* | ?
COc1ccc(NC(=O)CCCc2nnc3n(C(C)C)c(=O)c4sccc4n23)cc1Cl | 4% | 73% | . | 6% | . | 19%[59 µM]
O=C(Nc1ccc(-c2nc3cc(NC(=O)c4ccc(Cl)cc4)ccc3o2)cc1)c1ccc(Cl)cc1 | -9% | 27% | . | 1% | . | 8%[59 µM]
CC(N)C(=O)NCC(=O)NC1CSSCC(C(=O)O)NC(=O)C(CO)NC(=O)C(C(C)O)NC(=O)C(Cc2ccccc2)NC(=O)C(C(C)O)NC(=O)C(CCCCN)NC(=O)C(Cc2c[nH]c3ccccc23)NC(=O)C(Cc2ccccc2)NC(=O)C(Cc2ccccc2)NC(=O)C(CC(N)=O)NC(=O)C(CCCCN)NC1=O (stereo not drawn) | . | . | . | . | 2% | ?
CCOc1ccccc1C(=O)NCC(=O)N(C)Cc1cccnc1 | -5% | 14% | . | -5% | 17% | 40µM*
COc1cc(C2Nc3ccccc3C(=O)N2Cc2ccco2)ccc1O (stereo not drawn) | -8%[57.1 µM] | 18%[57 µM] | . | . | . | .
Cc1ccc(NC(=O)CCCc2nnc3n(C)c(=O)c4sccc4n23)cc1F | -1% | 24% | . | -8% | . | 3%[59 µM]
